Laboratory results taken from PubChem BioAssay.
Calls of active or inactive are those of the source.

Columns and labels:
[1] = system: Plasmodium falciparum Sir2 (PF13_0152, Sir2A); test: Plasmodium falciparum Sir2A binding compounds – biochemical, small-molecule microarray, 635 nm fluorescence, primary screen (AID 1098); conditions: fluorescence 635 nm, higher = more signal;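 note: score merges spot fluorescence intensity with its signal-to-noise ratio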
[2] = probe aDKK1 binding to arrayed compounds – biochemical, biotinylated probe, 635/667 nm fluorescence, primary screen (AID 1099); conditions: small-molecule microarray, higher = more signal;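 note: score merges 667nm spot fluorescence with signal to noise across triplicate slides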
[3] = probe aCHRDL2 binding to arrayed compounds – biochemical, biotinylated probe, 635/667 nm fluorescence, primary screen (AID 1100); conditions: small-molecule microarray, higher = more signal
[4] = change in splice reporter luminescence, either direction, cell-based, HEK293, spliceosome inhibition project, primary screen (AID 1101); conditions: HEK293 splicing luciferase reporter, 24 h, higher = more signal, called active from +8 up or from −8 down;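 note: HEK293 cells carrying a splicing-competent luciferase reporter gene; test concentration not given here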
[5] = biological target: Fibroblast growth factor 10 (Homo sapiens) (UniProt O15520); test: compounds binding fibroblast growth factor 10 – biochemical, small-molecule microarray, 635 nm fluorescence, primary screen (AID 1102); conditions: FGF10 binding, fluorescence 635 nm, higher = more signal
[6] = system: glycogen synthase kinase-3 (GSK3A per assay name; protocol says GSK3B); test: compounds binding glycogen synthase kinase-3 – biochemical, small-molecule microarray, 635 nm fluorescence, GSK3A, primary screen (AID 1103); conditions: fluorescence 635 nm, higher = more signal; note: the record names both GSK3A and GSK3B
[7] = biological target: Epidermal growth factor receptor (Homo sapiens) (UniProt P00533); test: compounds binding epidermal growth factor receptor – biochemical, small-molecule microarray, 635 nm fluorescence, primary screen (AID 1104); conditions: EGFR binding, higher = more signal;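 note: score merges 667 nm emission intensity with spot signal to noise over triplicate slides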
[8] = biological target: Follistatin-related protein 3 (Homo sapiens) (UniProt O95633); test: compounds binding follistatin-related protein 3 – biochemical, small-molecule microarray, 635 nm fluorescence, primary screen (AID 1105); conditions: FSTL3 binding, higher = more signal;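 note: score merges emission near 667 nm and signal to noise per printed spot across three slides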
[9] = biological target: Dickkopf-related protein 1 (Homo sapiens) (UniProt O94907); test: small molecules binding DKK1 protein – biochemical, small-molecule microarray, 635 nm fluorescence scan, primary screen (AID 1106); conditions: higher = more signal;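 note: score merges emission near 667 nm with signal to noise over three replicate slides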
[10] = system: Inhibin beta A chain (activin A); test: small molecules binding activin A – biochemical, small-molecule microarray, 635 nm fluorescence scan, primary screen (AID 1107); conditions: INHBA, higher = more signal;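 note: mouse activin A protein probed at 4.33 µg/mL on printed slides; score merges bound-protein fluorescence near 667 nm with spot signal-to-noise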
[11] = system: Human papillomavirus type 1a protein E7 (residues 44-93); test: small molecules binding HPV E7 44-93 – biochemical, small-molecule microarray, residues 44-93, 635 nm fluorescence, primary screen (AID 1108); conditions: fluorescence 635 nm, higher = more signal;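 note: E7 fragment applied at 1 µg/mL in TBST for 1 h at 4 C; score combines spot fluorescence with its signal to noise ratio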
[12] = hepatitis C replication reporter changes, two-sided – Huh7 cells, luciferase reporter, HCV replication inhibitor project, primary screen (AID 1109); conditions: Huh7 HCV replicon luciferase reporter, 48 h; higher = more signal;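 note: huh7 hepatoma cells harbouring a luciferase neomycin HCV replicon reporter; luciferase luminescence as measure of HCV replicon replication; test concentration not given here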
[13] = biological target: Left-right determination factor 2 (Homo sapiens) (UniProt O00292); test: small molecules binding LEFTY2 protein – biochemical, small-molecule microarray, 635 nm fluorescence scan, primary screen (AID 1110); conditions: higher = more signal
[14] = biological target: Calmodulin-1 (Homo sapiens) (UniProt P0DP23); test: small molecules binding calmodulin-1 with EGTA – biochemical, small-molecule microarray, Cy5-labelled CALM1, profiling panel (AID 1111); conditions: Cy5-CALM1 binding fluorescence, higher = more signal;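 note: labelled calmodulin applied in Tris saline Tween buffer holding calcium plus EGTA and DTT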
[15] = biological target: Calmodulin-1 (Homo sapiens) (UniProt P0DP23); test: small molecules binding Ca-loaded calmodulin-1 – biochemical, small-molecule microarray, Cy5-labelled CALM1, plus calcium, artefact control for SMM control-protein annotation, profiling panel (AID 1112); conditions: Cy5-CALM1 binding fluorescence, higher = more signal;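 note: score merges spot fluorescence with signal to noise from triplicate slides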
[16] = probe aWnt5a binding to arrayed compounds – biochemical, biotinylated probe, 635/667 nm fluorescence, primary screen (AID 1113); conditions: small-molecule microarray, higher = more signal;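 note: score merges 667 nm fluorescence intensity with signal-to-noise per printed feature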
[17] = probe aShh binding to arrayed compounds – biochemical, biotinylated probe, 635/667 nm fluorescence, primary screen (AID 1114); conditions: small-molecule microarray, higher = more signal;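 note: probe is biotin-labelled aShh protein from a stem cell growth factor screen; measures binding of labelled protein to compounds printed on the slide; score merges feature fluorescence at 667 nm with signal-to-noise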
[18] = probe aNog binding to arrayed compounds – biochemical, biotinylated probe, 635/667 nm fluorescence, primary screen (AID 1115); conditions: small-molecule microarray, higher = more signal;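 note: probe is biotinylated aNog protein used at 0.15 µg/mL for 1 h at 4 C; z-score combines 667 nm fluorescence of each spot with its signal to noise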
[19] = biological target: Torsin-1A-interacting protein 1 (Homo sapiens) (UniProt Q5JTV8); test: compound microarray binding of lysate hLAP1 – cell lysate, small-molecule microarray, COS7 lysate, 635/667 nm fluorescence, primary screen (AID 1116); conditions: 635 nm fluorescence, higher = more signal
[20] = biological target: Alpha-bungarotoxin (Bungarus multicinctus) (UniProt P60615); test: compounds binding labelled alpha-BTX control protein – biochemical, small-molecule microarray, Alexa647 label, 635/667 nm fluorescence, artefact control for SMM control protein annotation, profiling panel (AID 1117); conditions: alpha-BTX-A647 binding fluorescence, higher = more signal
Chain of Alpha-bungarotoxin (Bungarus multicinctus) (P60615 whole entry, looked up): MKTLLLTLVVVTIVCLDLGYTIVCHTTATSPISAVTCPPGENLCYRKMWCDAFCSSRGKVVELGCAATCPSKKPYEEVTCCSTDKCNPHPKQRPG

Chain of Fibroblast growth factor 10 (Homo sapiens) (O15520 whole entry, looked up): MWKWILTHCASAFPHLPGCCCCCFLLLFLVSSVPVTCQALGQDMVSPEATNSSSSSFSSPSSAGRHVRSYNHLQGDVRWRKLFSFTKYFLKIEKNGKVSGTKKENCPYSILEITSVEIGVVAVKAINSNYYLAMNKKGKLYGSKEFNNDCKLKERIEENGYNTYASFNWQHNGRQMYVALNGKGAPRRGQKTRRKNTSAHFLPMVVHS
Chain of Dickkopf-related protein 1 (Homo sapiens) (O94907 whole entry, looked up): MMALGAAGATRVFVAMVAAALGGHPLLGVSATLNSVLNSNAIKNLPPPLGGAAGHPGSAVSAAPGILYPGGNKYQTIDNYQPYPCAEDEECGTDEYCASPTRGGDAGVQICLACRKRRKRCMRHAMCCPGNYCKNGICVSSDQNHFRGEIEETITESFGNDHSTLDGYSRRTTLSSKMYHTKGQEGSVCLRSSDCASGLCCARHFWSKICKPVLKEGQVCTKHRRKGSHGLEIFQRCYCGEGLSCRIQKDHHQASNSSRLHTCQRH
Chain of Left-right determination factor 2 (Homo sapiens) (O00292 whole entry, looked up): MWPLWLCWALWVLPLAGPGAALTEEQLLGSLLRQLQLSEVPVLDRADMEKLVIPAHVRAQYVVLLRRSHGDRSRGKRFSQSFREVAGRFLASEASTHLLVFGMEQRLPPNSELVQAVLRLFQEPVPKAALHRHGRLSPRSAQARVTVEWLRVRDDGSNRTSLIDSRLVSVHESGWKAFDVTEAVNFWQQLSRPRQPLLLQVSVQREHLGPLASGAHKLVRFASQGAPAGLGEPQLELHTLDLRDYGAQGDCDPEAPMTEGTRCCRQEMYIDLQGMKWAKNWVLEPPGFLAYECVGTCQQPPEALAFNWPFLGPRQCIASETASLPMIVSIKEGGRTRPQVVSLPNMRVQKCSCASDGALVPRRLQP
Chain of Follistatin-related protein 3 (Homo sapiens) (O95633 whole entry, looked up): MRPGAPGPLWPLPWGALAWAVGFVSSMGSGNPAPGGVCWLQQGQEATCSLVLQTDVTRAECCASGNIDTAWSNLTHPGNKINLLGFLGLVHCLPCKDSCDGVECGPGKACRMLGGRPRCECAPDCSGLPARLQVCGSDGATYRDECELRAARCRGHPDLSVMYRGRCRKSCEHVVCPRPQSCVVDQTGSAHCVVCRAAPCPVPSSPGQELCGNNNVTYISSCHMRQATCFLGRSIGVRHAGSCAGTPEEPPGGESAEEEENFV
Chain of Torsin-1A-interacting protein 1 (Homo sapiens) (Q5JTV8 whole entry, looked up): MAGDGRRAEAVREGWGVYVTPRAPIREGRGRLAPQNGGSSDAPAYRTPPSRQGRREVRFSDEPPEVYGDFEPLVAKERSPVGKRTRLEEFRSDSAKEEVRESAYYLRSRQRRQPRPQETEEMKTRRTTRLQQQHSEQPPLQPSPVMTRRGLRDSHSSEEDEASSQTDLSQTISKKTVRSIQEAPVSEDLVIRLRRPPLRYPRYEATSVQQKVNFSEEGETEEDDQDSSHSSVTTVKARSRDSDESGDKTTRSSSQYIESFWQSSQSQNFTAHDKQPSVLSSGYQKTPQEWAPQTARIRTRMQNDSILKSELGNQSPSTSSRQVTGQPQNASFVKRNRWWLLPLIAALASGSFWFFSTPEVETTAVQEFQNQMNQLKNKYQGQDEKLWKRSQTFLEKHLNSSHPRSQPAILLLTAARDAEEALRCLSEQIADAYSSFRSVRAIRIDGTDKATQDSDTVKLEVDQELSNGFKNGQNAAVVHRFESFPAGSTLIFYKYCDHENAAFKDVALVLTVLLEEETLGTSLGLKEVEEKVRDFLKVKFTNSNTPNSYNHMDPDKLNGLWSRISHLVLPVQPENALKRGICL
Chain of Epidermal growth factor receptor (Homo sapiens) (P00533 whole entry, looked up): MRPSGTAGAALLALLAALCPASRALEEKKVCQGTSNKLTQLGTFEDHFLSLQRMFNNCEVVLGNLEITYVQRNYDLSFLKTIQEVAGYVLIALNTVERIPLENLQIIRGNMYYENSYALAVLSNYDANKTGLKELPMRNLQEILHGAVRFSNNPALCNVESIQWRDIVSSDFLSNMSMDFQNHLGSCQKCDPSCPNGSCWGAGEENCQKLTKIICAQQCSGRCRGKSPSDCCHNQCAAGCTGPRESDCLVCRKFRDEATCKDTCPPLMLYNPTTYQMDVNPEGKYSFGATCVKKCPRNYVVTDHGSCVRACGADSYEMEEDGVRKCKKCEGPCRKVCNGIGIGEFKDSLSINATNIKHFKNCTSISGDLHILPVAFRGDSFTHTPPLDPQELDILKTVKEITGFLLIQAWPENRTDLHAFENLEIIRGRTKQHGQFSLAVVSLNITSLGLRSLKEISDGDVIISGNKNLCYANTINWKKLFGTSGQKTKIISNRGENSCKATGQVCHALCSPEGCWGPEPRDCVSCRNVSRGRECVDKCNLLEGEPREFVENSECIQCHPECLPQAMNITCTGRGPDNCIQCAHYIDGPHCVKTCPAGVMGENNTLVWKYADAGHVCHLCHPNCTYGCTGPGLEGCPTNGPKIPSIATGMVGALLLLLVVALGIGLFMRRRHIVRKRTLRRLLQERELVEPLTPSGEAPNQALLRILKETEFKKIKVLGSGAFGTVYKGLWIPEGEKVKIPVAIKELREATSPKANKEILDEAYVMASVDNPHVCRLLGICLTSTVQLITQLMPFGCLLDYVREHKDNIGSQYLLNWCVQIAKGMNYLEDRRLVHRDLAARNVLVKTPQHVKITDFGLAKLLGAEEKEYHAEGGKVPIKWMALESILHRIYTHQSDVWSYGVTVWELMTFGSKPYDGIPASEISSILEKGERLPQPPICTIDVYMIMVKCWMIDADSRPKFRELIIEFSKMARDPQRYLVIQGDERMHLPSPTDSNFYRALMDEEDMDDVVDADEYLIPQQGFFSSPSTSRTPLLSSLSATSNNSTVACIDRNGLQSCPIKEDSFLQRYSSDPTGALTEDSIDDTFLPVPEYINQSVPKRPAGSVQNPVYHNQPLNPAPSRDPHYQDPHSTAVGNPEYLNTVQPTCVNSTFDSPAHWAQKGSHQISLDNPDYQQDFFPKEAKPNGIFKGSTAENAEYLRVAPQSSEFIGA

Row | Compound | composite z-score [1] | composite z-score [2] | composite z-score [3] | z-score [4] | composite z-score [5] | composite z-score [6] | composite z-score [7] | composite z-score [8] | composite z-score [9] | composite z-score [10] | composite z-score [11] | z-score [12] | composite z-score [13] | composite z-score [14] | composite z-score [15] | composite z-score [16] | composite z-score [17] | composite z-score [18] | composite z-score [19] | composite z-score [20]
1 | C#CCCCON=C1C[C@@H](O)[C@@H](O)[C@@H]2[C@@H]3C(=O)N(CCC(=O)OCC)C(=O)[C@@H]3CC[C@@H]12 | -0.346 | 1.17 | 1.51 | 0.907 (inactive) | -0.0714 | -0.493 | -0.905 | -0.911 | -0.908 | 0.459 | -0.58 | -2.78 | -0.174 | -0.335 | 0.0811 | -0.0748 | 0.246 | 0.206 | -0.221 | 1.04
2 | CC(CCN1CCCCc2nc(C)c(C)cc21)=NOC(C)CN1CCCc2nc(C)c(C)cc21 (stereo not given) | 1.53 | 0.699 | -0.324 | 0.506 (inactive) | 1.35 | 1.32 | 1.56 | 1.47 | 1.05 | 1.5 | 1.2 | -0.974 | 1.12 | 1.09 | -0.573 | 0.298 | 1.25 | 0.578 | 1.13 | 2.07
3 | CC(C)=CCCC(C)=CCON=C1[C@H]2CCn3c(=O)n(Cc4cc5c(cc4Cl)OCO5)c(=O)n3[C@H]2[C@H](O)[C@@H]2O[C@H]12 | 0.398 | -0.277 | -0.248 | -0.696 (inactive) | 0.427 | 0.173 | 0.984 | 0.677 | 0.472 | 1.27 | -0.118 | -0.78 | 0.463 | -0.175 | -0.591 | 0.0388 | -0.138 | -0.181 | 0.989 | -0.112
4 | CCCNC(=O)[C@@H]1c2ccccc2C(=O)N(c2ccc(C)cn2)[C@H]1c1ccc(CO)cc1 | 1.78 | 0.662 | 0.733 | 1.12 (inactive) | -0.584 | -0.503 | -0.327 | -1.06 | -0.537 | 1.14 | -1.05 | 0.0924 | -0.181 | -0.769 | -0.462 | -0.238 | -0.0155 | -0.434 | 0.185 | 0.4
5 | CC(C)CON=C1[C@H]2CCn3c(=O)n(-c4ccccc4)c(=O)n3[C@H]2[C@H](O)[C@@H]2O[C@H]12 | 0.734 | -0.217 | -0.481 | -0.271 (inactive) | 0.229 | 0.298 | 0.481 | 0.532 | 1.2 | -0.0603 | -0.626 | -2.53 | 0.598 | -0.148 | -0.687 | -0.291 | -0.267 | -0.269 | 0.14 | 0.0478
6 | CCOC(=O)NN=C1C[C@@H](O)[C@@H](O)[C@@H]2[C@@H]3C(=O)N(C4CCCCC4)C(=O)[C@@H]3CC[C@H]12 | 0.253 | 0.135 | -0.0663 | 0.035 (inactive) | 0.38 | 0.518 | 0.416 | 0.333 | 0.701 | -0.341 | 0.0361 | -0.314 | 0.511 | -0.101 | -0.469 | -0.128 | 0.199 | -0.245 | 0.217 | -0.177
7 | CO[C@@H]1COC(=O)[C@H](C)NC(=O)[C@@H](C)COC(=O)CCC[C@H]1C | 0.957 | -0.122 | -0.554 | 0.494 (inactive) | 0.721 | 0.115 | 0.429 | 1.11 | 0.705 | -0.0431 | 0.379 | -1.33 | 0.753 | -0.485 | -0.704 | -0.101 | -0.138 | -0.169 | 0.268 | -0.0916
8 | O=C1[C@H]2[C@H]3[C@H](O)[C@H](O)CC(=NO[C@@H]4O[C@H](CO)[C@@H](O)[C@H](O)[C@H]4O)[C@H]3CC[C@H]2C(=O)N1Cc1ccc2c(c1)OCO2 | 0.381 | 0.215 | 0.821 | -0.0194 (inactive) | -0.0585 | -0.417 | -0.678 | -0.387 | -0.899 | -0.401 | 1.44 | -0.594 | -0.515 | -0.603 | -0.329 | -0.115 | -0.397 | 0.0327 | 0.441 | 1.02
9 | CC(C)NC(=O)[C@@]1(c2ccc([N+](=O)[O-])cc2)CC(=O)N(CC23CC4CC(CC(C4)C2)C3)[C@@H]1c1ccc(CO)cc1I | 0.504 | 0.921 | 0.197 | 0.278 (inactive) | 0.0738 | 1.12 | 0.353 | 0.252 | 0.208 | 0.197 | 1.36 | -3.4 | 0.0161 | 0.613 | 0.273 | -0.0107 | 0.0796 | -0.41 | 0.981 | 0.442
10 | COC(=O)[C@@H]1CC[C@H](C)[C@@H](c2ccc(C)cc2)N1C(=O)c1ccc(C=NOC(C)CN2CCCCc3nc(C)c(C)cc32)cc1 (stereo not given in full) | 0.775 | -0.136 | 0.174 | -0.423 (inactive) | 0.127 | -0.626 | 0.598 | 0.0406 | 0.323 | 1.49 | -0.278 | -3.62 | 0.359 | -0.0385 | 0.076 | 0.0437 | 0.0893 | 0.0274 | 0.652 | 0.709
11 | CCCNC(=O)OC[C@H]1O[C@H](CCON=C2[C@H]3CCn4c(=O)n(-c5ccccc5)c(=O)n4[C@H]3[C@H](O)[C@@H]3O[C@H]23)C=C[C@@H]1Oc1ccc(OC)cc1 | 0.357 | -0.139 | -0.182 | -0.374 (inactive) | 0.2 | 0.343 | -0.0629 | 0.493 | 0.378 | 0.103 | 0.252 | -4.4 | 0.292 | -1.01 | -0.661 | -0.0944 | 0.0062 | -0.124 | -0.0551 | 0.134
